Shown are actives, neighbours in structure and some others; about 2.5% of the full set was active somewhere.
Mot1-301 SUMO: yeast Mot1-301 growth rescue at high temperature, primary screen, SUMOylation pathway inhibitor project, S. cerevisiae, ATP luminescence, 38.5C; S. cerevisiae Mot1-301 growth rescue; percent above DMSO median, 100 means doubled; growth rescue, % at 18.8 µM; 320,000 compounds, 1% hits;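 active means every valid replicate shows activation above 250% relative to neutral control wells; inactive means the rest, any valid replicate at or below 250%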;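 further: OY570 slx delta 5 strain wells were the positive control but not used for scaling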
Efflux pump mplx: inhibitors of Candida efflux pumps in yeast, primary screen, S. cerevisiae, Nile Red, multiplex | S. cerevisiae Candida pump triplex | inhibition, % at 10 µM | 330,000 compounds, 0.44% hits | AID 485275, 2010;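 active means plate passing quality check with inhibition over a set limit, or well fluorescence over plate mean plus 4 SD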;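 further: Nile Red retained in pooled yeast measured as flow cytometry median fluorescence; 0% = buffer negative control and 100% = Enniatin B positive control; higher means more Nile Red kept so more efflux inhibition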
AI-2 QS modul: Vibrio harveyi AI-2 quorum sensing modulators, primary screen, JMH597 strain, luminescence/OD600 ratio; activity change, % at 7.5 µM; Vibrio harveyi JMH597 AI-2 luminescence/OD600 ratio, 9 h; stronger effect = lower value; strain lacks LuxN and CqsS sensors; 0 = neutral-control median; AID 2094, 2009; 300,000 compounds, 0.4% hits; in the data active means activity change below about -75%, passing the limit was not always enough;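 further: luminescence divided by OD600 gain over 9 h not by final OD600 alone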
V-ATPase pHluor: regulators of yeast V-ATPase proton pumping, primary screen, pHLuorin cytosolic pH fluorescence; AID 504577, 2011; response, % at 10 µM; S. cerevisiae; 350,000 compounds, 0.37% hits; in the data active means response mostly above about 7.3%, no sharp cut-off; inactive means mostly below about 5.4%; further: actives read high
ATG4B inh: ATG4B protease inhibitors, primary screen, biochemical, fluorescence, uHTS; Cysteine protease ATG4B (Homo sapiens), Q9Y4P1; ATG4B cleavage of LC3-PLA2, NBD-HPC fluorescence, 1 h; AID 504462, 2011; 340,000 compounds, 0.51% hits; inhibition, % at 8.33 µM; in the data active means inhibition above about 40%
Target sequence (Q9Y4P1 whole entry, looked up): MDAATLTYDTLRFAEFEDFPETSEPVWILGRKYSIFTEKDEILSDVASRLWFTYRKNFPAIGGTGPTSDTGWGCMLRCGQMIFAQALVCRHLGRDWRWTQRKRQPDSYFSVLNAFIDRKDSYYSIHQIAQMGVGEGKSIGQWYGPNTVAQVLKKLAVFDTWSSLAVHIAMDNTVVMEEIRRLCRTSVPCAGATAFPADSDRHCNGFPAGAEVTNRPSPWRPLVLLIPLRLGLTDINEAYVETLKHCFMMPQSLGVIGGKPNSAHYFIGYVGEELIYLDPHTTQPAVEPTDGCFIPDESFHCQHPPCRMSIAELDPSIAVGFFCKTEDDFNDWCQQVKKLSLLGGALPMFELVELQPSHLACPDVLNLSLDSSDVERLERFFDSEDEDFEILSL
ATG4B confirm: ATG4B protease inhibitors, retest, confirmation, biochemical, fluorescence, single concentration. shares compounds with ATG4B inh. ATG4B protease fluorescent substrate cleavage assay. inhibition, % at 8.33 µM. 320 compounds, 92% hits; in the data active means inhibition above about 39%
PLA2 counter: PLA2 enzyme inhibition, counter-screen for ATG4B inhibitor project, biochemical, single concentration, uHTS hits; shares compounds with ATG4B inh; purified PLA2, NBD-C6-HPC fluorescence, 45 min; inhibition, % at 8.33 µM; 1,600 compounds, 66% hits; AID 588402, 2011; in the data active means inhibition above about 50%
* marks the source's active call; other numbers are inactive results; ? = inconclusive; . = no result given.

SMILES | Mot1-301 SUMO | Efflux pump mplx | AI-2 QS modul | V-ATPase pHluor | ATG4B inh | PLA2 counter | others
N#CCOC(=O)[C@H](Cc1c[nH]c2ccccc12)NS(=O)(=O)c1ccc(Cl)cc1 | -9 | 3 | 9 | 0 | 57* | 67*
CCOc1ccc(NS(=O)(=O)c2ccc(C(=O)NC3CCC(O)CC3)cc2)cc1 (configuration not stated) | 15 | 0 | -2 | -1 | 4 | .
Cc1cc(C)c2c(C)c(C(=O)Nc3c(C)n(C)n(-c4ccccc4)c3=O)oc2c1 | 3 | 0 | 6 | 1 | 71* | 69*
O=C(CSc1nnc(-c2cc3ccccc3cc2O)n1Cc1ccco1)N1CCc2ccccc2C1 | -8 | 0 | 22 | -1 | 41* | 54*
CCOc1ccc(CNC(=O)C(C)n2nc(C)c3c(C)n(-c4ccccc4)nc3c2=O)cc1 (configuration not stated) | -17 | 0 | 44 | -6 | 2 | .
C(=N\Nc1cc(N2CCCCC2)ncn1)/c1ccco1 | 8 | 0 | 6 | 3 | 0 | .
Cc1noc(C)c1COc1ccccc1C(=O)N(C)CC(=O)Nc1ccc(Cl)c(Cl)c1 | -17 | 0 | 2 | -1 | -3 | .
O=C(Nc1cccc(C(F)(F)F)c1)c1ccc2nc(-c3ccco3)c(-c3ccco3)nc2c1 | -9 | 0 | 14 | -1 | 47* | 9
CC(=O)c1cccc(NC(=O)c2ccc([N+](=O)[O-])o2)c1 | -9 | 0 | ? | 4 | -9 | .
CCN(CC)c1ccc(/C=N/NC(=S)NCc2ccccc2)c(O)c1 | -1 | 4 | 17 | 0 | 49* | 37
O=C(NN1C(=O)/C(=C/C=C/c2ccco2)SC1=S)c1ccncc1 | -3 | 1.1* | 13 | -5 | 54* | -3 | ATG4B confirm=65*
Cc1noc(C)c1COC(=O)c1ccc2ccccc2n1 | -16 | 0 | 12 | -2 | -3 | .
NS(=O)(=O)c1cc(C(=O)NC2CCSc3ccccc32)ccc1Cl (configuration not stated) | -9 | 0 | 44 | 0 | 54* | 25 | ATG4B confirm=43*
COC(=O)c1cc(C)nc2c1C(=O)C(=O)C=C2N1CCOCC1 | -5 | 0 | 17 | -1 | 75* | -12 | ATG4B confirm=32
COCCn1c(N)c(C(=S)NC(=O)c2cccs2)c(=O)[nH]c1=O | -21 | 0 | -4 | -3 | 12 | .
O=c1c2ccccc2nc(SCc2cn3ccsc3n2)n1-c1ccccc1 | -7 | 0 | 48 | 0 | 60* | 73*
COc1cccc(NS(=O)(=O)c2ccc3c(c2)C2C=CCC2C(c2ccc(C(=O)O)cc2)N3)c1 (configuration not stated) | 114 | 0 | 35 | -2 | 67* | 42 | ATG4B confirm=62*
CC1(C)Cc2ccccc2-c2nnc(-c3ccc4ccccc4n3)n21 | . | 0 | 18 | -1 | 10 | .
COc1ccc(C)cc1S(=O)(=O)N1CCCC(N2CCN(c3ccccc3)CC2)C1 (configuration not stated) | . | . | . | 0 | . | .
CCc1noc(C)c1C(=O)Nc1ccccc1C(C)(C)C | 3 | 0 | 4 | -4 | -7 | .
O=C(N/N=C/c1coc2ccccc2c1=O)c1cn(-c2ccccc2)nc1-c1ccccc1 | -9 | 0 | 7 | -1 | 92* | 94*
Cc1cc(Cl)ccc1Oc1ccc(C(N)=O)cc1[N+](=O)[O-] | 117 | 0 | -5 | -2 | 53* | 24
CCON1C(=O)C2(CCCCC2)C(=O)C12C=CCCC2 (configuration not stated) | . | . | . | 2 | -4 | .
Cc1ccc(-c2cc(-c3ccccc3C)[nH]n2)c(O)c1 | 18 | 0 | 53 | -1 | 57* | 74*
O=C(CSCc1c(Cl)cccc1Cl)Nc1ccccc1-c1ccccc1 | -5 | 0 | 25 | 1 | 74* | 80*
CCc1sc(NC(=O)c2cc3ccccc3oc2=O)nc1-c1cccs1 | 273 | 0 | 12 | -1 | 6 | .
O=c1/c(=C\c2cc([N+](=O)[O-])cc([N+](=O)[O-])c2O)sc2nc3ccccc3n12 | 3 | 0 | . | 0 | 59* | 69*
